Here are results for eight sequences from article PMC7862700, “An all-to-all approach to the identification of sequence-specific readers for epigenetic DNA modifications on cytosine”.

What all share (assay): DAPPL (digital affinity profiling via proximity ligation, sequencing); 10 mM Tris-HCl pH 7.5, 50 mM NaCl, 1 mM DTT, 4% glycerol, room temperature, 30 min; GST-TFs on glutathione beads, 16-mer random dsDNA library, 0.1% formaldehyde crosslink after washing; high values mean tight binding
Conditions in all cases: protein: recombinant; tags: N-terminal GST; dsDNA, one strand shown

One test has as its target T1, ERF (Homo sapiens, UniProt P50548 1-548).
T1 sequence: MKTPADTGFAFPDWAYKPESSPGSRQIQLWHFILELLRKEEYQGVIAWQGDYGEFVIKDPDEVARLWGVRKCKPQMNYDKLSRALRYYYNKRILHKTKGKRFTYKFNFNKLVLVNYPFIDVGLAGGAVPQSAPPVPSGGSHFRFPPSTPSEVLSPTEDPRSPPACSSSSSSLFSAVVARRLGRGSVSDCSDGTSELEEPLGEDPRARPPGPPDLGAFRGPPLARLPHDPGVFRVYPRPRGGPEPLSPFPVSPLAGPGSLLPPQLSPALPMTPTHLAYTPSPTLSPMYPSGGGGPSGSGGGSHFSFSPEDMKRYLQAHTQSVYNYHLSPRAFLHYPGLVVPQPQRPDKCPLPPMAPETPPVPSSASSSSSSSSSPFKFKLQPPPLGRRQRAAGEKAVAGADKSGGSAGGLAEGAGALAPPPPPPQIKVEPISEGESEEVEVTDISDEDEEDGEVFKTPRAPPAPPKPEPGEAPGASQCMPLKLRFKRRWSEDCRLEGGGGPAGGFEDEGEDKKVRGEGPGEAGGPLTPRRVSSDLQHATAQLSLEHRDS
Put shortly:
(§1)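 Yeast served to express human transcription factors as GST fusions, which were then captured on glutathione beads and labelled with DNA barcodes. Pooled with a tag-only sample, they were incubated with 200 nmole of a 16-mer random double-stranded DNA library for 30 min at room temperature in Tris/NaCl/DTT/glycerol buffer, washed, crosslinked with 0.1% formaldehyde, ligated by proximity, amplified by PCR and sequenced. Dividing each hexamer's read frequency for a factor by its frequency for the tag-only sample gives the binding signal.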

The next test concerns the target T2, ETV3L (Homo sapiens, UniProt Q6ZN32 1-361).
T2 sequence: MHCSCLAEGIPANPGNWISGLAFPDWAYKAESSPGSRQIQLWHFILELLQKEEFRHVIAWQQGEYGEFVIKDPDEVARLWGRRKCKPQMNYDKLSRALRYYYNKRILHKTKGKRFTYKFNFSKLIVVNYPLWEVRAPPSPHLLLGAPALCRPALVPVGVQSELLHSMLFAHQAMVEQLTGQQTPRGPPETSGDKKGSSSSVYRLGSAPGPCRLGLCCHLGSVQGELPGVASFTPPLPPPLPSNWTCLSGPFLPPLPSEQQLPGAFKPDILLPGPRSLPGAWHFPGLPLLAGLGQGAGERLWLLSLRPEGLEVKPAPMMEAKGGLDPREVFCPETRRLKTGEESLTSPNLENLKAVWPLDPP
An outline of the steps:
as §1

For the next test, the target named is T3, ETS2 (Homo sapiens, UniProt P15036 1-469).
T3 sequence: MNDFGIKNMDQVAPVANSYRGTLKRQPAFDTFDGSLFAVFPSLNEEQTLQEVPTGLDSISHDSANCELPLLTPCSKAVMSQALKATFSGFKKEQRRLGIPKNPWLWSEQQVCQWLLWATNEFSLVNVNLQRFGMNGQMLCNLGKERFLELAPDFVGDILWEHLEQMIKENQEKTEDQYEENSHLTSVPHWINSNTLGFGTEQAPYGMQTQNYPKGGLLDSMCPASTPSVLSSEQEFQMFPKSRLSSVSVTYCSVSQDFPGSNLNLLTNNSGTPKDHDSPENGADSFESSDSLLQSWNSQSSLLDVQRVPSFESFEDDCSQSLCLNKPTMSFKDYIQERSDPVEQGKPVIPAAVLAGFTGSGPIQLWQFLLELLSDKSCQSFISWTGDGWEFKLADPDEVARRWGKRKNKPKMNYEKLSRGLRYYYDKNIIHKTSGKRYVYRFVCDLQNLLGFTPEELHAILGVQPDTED
Put shortly: as §1

The target in the next test is T4, SPDEF (Homo sapiens, UniProt O95238 1-335).
T4 sequence: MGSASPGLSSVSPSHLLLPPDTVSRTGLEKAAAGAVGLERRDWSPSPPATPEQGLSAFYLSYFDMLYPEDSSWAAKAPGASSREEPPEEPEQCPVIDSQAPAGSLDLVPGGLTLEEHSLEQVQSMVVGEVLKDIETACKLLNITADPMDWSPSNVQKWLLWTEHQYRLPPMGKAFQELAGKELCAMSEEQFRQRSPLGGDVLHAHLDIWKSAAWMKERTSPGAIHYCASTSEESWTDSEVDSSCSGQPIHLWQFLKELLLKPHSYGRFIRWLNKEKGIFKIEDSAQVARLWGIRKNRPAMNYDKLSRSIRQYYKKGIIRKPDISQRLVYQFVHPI
Put shortly: as §1

The next test addresses T5, ETV7 (Homo sapiens, UniProt Q9Y603 1-341).
T5 sequence: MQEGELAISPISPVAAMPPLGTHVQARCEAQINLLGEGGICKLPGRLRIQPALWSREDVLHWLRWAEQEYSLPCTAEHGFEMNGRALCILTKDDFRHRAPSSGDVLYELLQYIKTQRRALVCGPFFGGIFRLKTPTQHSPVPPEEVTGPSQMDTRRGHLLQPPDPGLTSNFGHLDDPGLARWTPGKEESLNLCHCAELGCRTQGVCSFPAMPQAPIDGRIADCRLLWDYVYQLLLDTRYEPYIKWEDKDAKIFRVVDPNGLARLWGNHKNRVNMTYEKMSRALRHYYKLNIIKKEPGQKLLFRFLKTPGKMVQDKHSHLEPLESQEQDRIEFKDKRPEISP
An outline of the steps:
as §1

For another test, the target named is T6, ELF5 (Homo sapiens, UniProt Q9UKW6-2 1-255).
T6 sequence: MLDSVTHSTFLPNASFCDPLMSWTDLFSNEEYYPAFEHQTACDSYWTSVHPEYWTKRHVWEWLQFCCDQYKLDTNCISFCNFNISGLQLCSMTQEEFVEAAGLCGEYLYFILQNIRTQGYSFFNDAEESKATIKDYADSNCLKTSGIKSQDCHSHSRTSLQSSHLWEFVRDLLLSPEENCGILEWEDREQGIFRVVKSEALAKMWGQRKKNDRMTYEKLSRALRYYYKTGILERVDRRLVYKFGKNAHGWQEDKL
Put shortly: as §1

In another test the target is T7, ETV3 (Homo sapiens, UniProt P41162-2 1-143).
T7 sequence: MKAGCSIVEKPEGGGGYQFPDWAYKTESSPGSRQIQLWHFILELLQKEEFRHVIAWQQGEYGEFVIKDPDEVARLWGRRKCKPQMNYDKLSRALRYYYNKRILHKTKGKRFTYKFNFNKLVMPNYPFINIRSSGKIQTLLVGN
Put shortly:
as §1

In the next test the target is ETV6 (Homo sapiens, UniProt P41212 1-452). An outline of the steps: as §1
Chain of ETV6 (P41212 whole entry): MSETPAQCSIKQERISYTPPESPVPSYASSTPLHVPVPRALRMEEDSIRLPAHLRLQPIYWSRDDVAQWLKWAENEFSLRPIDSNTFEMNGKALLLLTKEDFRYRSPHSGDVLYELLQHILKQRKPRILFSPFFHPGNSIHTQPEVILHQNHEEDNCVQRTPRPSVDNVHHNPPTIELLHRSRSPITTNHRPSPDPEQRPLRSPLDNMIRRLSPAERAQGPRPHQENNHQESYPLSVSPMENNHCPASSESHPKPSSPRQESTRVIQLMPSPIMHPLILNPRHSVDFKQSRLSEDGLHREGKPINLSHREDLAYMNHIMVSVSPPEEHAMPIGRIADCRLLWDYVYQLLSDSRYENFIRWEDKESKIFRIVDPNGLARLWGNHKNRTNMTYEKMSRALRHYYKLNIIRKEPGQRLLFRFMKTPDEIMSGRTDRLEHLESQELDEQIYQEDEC

With CAACGA, the binding signal is 1.05 fold enrichment (6-mer frequency, TF over GST control) with ERF; 1.08 fold enrichment (6-mer frequency, TF over GST control) with ETV3L; 1.11 fold enrichment (6-mer frequency, TF over GST control) in the test with ETS2; 1.01 fold enrichment (6-mer frequency, TF over GST control) with SPDEF; 1.05 fold enrichment (6-mer frequency, TF over GST control) with ETV7; 1.01 fold enrichment (6-mer frequency, TF over GST control) in the test with ELF5. The binding signal in the test with ETV3 is 1.07 fold enrichment (6-mer frequency, TF over GST control); with ETV6, 1.04 fold enrichment (6-mer frequency, TF over GST control).
On to AAATGC, for which the binding signal was 1.27 fold enrichment (6-mer frequency, TF over GST control) with ERF; 1.26 fold enrichment (6-mer frequency, TF over GST control) in the test with ETV3L; 1.25 fold enrichment (6-mer frequency, TF over GST control) with ETS2; 1.3 fold enrichment (6-mer frequency, TF over GST control) with SPDEF; 1.34 fold enrichment (6-mer frequency, TF over GST control) in the test with ETV7; 1.33 fold enrichment (6-mer frequency, TF over GST control) with ELF5. For the same sequence, the binding signal is 1.18 fold enrichment (6-mer frequency, TF over GST control) in the test with ETV3 and 1.35 fold enrichment (6-mer frequency, TF over GST control) with ETV6.
With CCGAAA, the binding signal with ERF is 1.22 fold enrichment (6-mer frequency, TF over GST control); with ETV3L, 1.2 fold enrichment (6-mer frequency, TF over GST control); in the test with ETS2, 1.22 fold enrichment (6-mer frequency, TF over GST control); with SPDEF it was 1.17 fold enrichment (6-mer frequency, TF over GST control); with ETV7, 1.24 fold enrichment (6-mer frequency, TF over GST control); with ELF5 it was 1.18 fold enrichment (6-mer frequency, TF over GST control). For the same sequence, the binding signal was 1.19 fold enrichment (6-mer frequency, TF over GST control) in the test with ETV3 and 1.28 fold enrichment (6-mer frequency, TF over GST control) in the test with ETV6.
On to TTCTAA, for which the binding signal was 1.23 fold enrichment (6-mer frequency, TF over GST control) with ERF; 1.16 fold enrichment (6-mer frequency, TF over GST control) with ETV3L; 1.26 fold enrichment (6-mer frequency, TF over GST control) in the test with ETS2; 1.22 fold enrichment (6-mer frequency, TF over GST control) with SPDEF; 1.23 fold enrichment (6-mer frequency, TF over GST control) in the test with ETV7; 1.17 fold enrichment (6-mer frequency, TF over GST control) with ELF5. In addition, the binding signal with ETV3 was 1.19 fold enrichment (6-mer frequency, TF over GST control); with ETV6, 1.24 fold enrichment (6-mer frequency, TF over GST control).
For the sequence CGCTTA, the binding signal with ERF is 1.31 fold enrichment (6-mer frequency, TF over GST control); with ETV3L, 1.3 fold enrichment (6-mer frequency, TF over GST control); with ETS2 it was 1.25 fold enrichment (6-mer frequency, TF over GST control); with SPDEF, 1.3 fold enrichment (6-mer frequency, TF over GST control); with ETV7 it was 1.31 fold enrichment (6-mer frequency, TF over GST control); with ELF5, 1.19 fold enrichment (6-mer frequency, TF over GST control). Further, the binding signal with ETV3 was 1.34 fold enrichment (6-mer frequency, TF over GST control); with ETV6, 1.11 fold enrichment (6-mer frequency, TF over GST control).
Consider ATTGCT, for which the binding signal is 1.15 fold enrichment (6-mer frequency, TF over GST control) in the test with ERF; 1.25 fold enrichment (6-mer frequency, TF over GST control) with ETV3L; 1.23 fold enrichment (6-mer frequency, TF over GST control) in the test with ETS2; 1.17 fold enrichment (6-mer frequency, TF over GST control) with SPDEF; 1.43 fold enrichment (6-mer frequency, TF over GST control) in the test with ETV7; 1.18 fold enrichment (6-mer frequency, TF over GST control) with ELF5. For the same sequence, the binding signal in the test with ETV3 was 1.11 fold enrichment (6-mer frequency, TF over GST control); with ETV6, 1.15 fold enrichment (6-mer frequency, TF over GST control).
In the case of AGCGAC, the binding signal is 1.32 fold enrichment (6-mer frequency, TF over GST control) with ERF; 1.13 fold enrichment (6-mer frequency, TF over GST control) with ETV3L; 1.15 fold enrichment (6-mer frequency, TF over GST control) with ETS2; 1.01 fold enrichment (6-mer frequency, TF over GST control) with SPDEF; 1.22 fold enrichment (6-mer frequency, TF over GST control) with ETV7; 1.2 fold enrichment (6-mer frequency, TF over GST control) with ELF5. Moreover, the binding signal is 1.14 fold enrichment (6-mer frequency, TF over GST control) in the test with ETV3 and 1.17 fold enrichment (6-mer frequency, TF over GST control) with ETV6.
For GGATTT, the binding signal is 1.17 fold enrichment (6-mer frequency, TF over GST control) in the test with ERF; 1.21 fold enrichment (6-mer frequency, TF over GST control) with ETV3L; 1.24 fold enrichment (6-mer frequency, TF over GST control) in the test with ETS2; 1.57 fold enrichment (6-mer frequency, TF over GST control) in the test with SPDEF; 1.07 fold enrichment (6-mer frequency, TF over GST control) in the test with ETV7; 1.38 fold enrichment (6-mer frequency, TF over GST control) in the test with ELF5. Moreover, the binding signal with ETV3 is 1.21 fold enrichment (6-mer frequency, TF over GST control); with ETV6, 1.3 fold enrichment (6-mer frequency, TF over GST control).
